FECH block: inhibitors of human ferrochelatase; AID 1671448; purified FECH, Ni-mesoporphyrin absorbance 550 nm; P22830; calls only at 10 µM (by protocol); actives 3.3% (n = 20,000);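 active = enzyme reaction rate more than 3 SD below the solvent-only control wells on the same plate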;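 note: lower slope than DMSO wells means FECH inhibition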
Target sequence (P22830 whole entry, looked up): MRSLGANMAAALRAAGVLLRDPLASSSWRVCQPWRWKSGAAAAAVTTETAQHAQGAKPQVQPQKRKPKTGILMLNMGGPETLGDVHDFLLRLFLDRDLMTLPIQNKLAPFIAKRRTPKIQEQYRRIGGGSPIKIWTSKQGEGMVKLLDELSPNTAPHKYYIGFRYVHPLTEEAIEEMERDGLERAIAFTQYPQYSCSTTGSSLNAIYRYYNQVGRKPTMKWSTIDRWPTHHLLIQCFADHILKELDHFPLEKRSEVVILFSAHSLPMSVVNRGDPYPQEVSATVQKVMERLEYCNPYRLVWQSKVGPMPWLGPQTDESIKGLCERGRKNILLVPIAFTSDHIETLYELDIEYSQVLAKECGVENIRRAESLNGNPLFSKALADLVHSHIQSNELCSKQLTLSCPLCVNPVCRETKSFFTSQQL
An asterisk follows results filed as active; i = inactive; + = active, no number. This is one part of a sample in which hits are shown more often than they occur.

SMILES | FECH block
O=C(CN1CCC(N2CCCC(CO)C2)CC1)Nc1ccc(Cl)cc1F (centres undefined) | i
Cc1ccc(CN2CCCN(Cc3c(C)cc(C)cc3C)S2(=O)=O)cc1 | i
Cc1cccc(CN2CCCN(CC(=O)Nc3ccc(C)c(F)c3)S2(=O)=O)c1 | i
O=C(CN1CCCN(Cc2cccc(F)c2)S1(=O)=O)Nc1ccc(F)cc1 | i
Cn1c(=O)n(CCOc2ccc(F)cc2)c(=O)c2cnc(-c3ccc(Cl)cc3)nc21 | i
CN1CC(=O)N(CC(=O)Nc2ccc(F)c(F)c2)c2ccccc2C1=O | i
Cn1c(=O)n(CCOc2ccccc2)c(=O)c2cnc(-c3cccs3)nc21 | +
CCC(CO)N(Cc1ccco1)C(=O)c1scc2c1OCCO2 (centres undefined) | i
Cc1ccc(C(=O)Nc2ccc(Nc3nc(C)cc(N4CCCC4)n3)cc2)cc1 | i
COc1ccc(O)c(C2CC(=O)Nc3c2c(-c2ccccc2)nn3C)c1 (centres undefined) | i
Cc1cccc(NC(=O)CN2CCN(Cc3ccccc3C)S2(=O)=O)c1 | i
CCN(CCO)c1nc(Nc2ccc(Cl)cc2)c2cnn(-c3ccccc3)c2n1 | i
Cc1ccccc1-c1nc2nc(CNCc3ccccc3)cc(=O)n2[nH]1 | +
COc1ccc(NC(=O)c2ccncc2Cl)cc1NC(=O)c1ccccc1 | i
CCN(C1CCS(=O)(=O)C1)S(=O)(=O)c1cc(N2C(=O)CCS2(=O)=O)ccc1OC (centres undefined) | i
Cc1ccc(CN2CCC(CNC(=O)C3CCCN(c4ncnc5c4nc4n5CCCCC4)C3)C2)cc1 (centres undefined) | i
COc1ccc(S(=O)(=O)NCCn2c(-c3ccccc3)nc3cccnc32)cc1OC | +
CC(NC(=O)C12C[C@H]3C[C@@H](C1)CC(n1cncn1)(C3)C2)C(=O)N(C)C (some centres undefined) | i
CCC(=O)Nc1ccccc1-c1nnc(SCC(=O)Nc2ccccc2C)[nH]c1=O | i
CCCC(CCC)NC(C)c1n[nH]c(C)n1 (centres undefined) | i
CCN1CCN(C(=O)CN2c3ccc(Br)cc3-c3ccccc3S2(=O)=O)CC1 | i
O=C(CN1CCN(Cc2ccc(F)cc2Cl)S1(=O)=O)Nc1ccccc1Cl | i
Cc1cc(C)cc(C(=O)Nc2cc(C)nn2-c2ncnc3c2cnn3-c2cccc(Cl)c2)c1 | +
CC(C)NC(=O)[C@@H]1C[C@H](N)CN1C(=O)c1cccc2c3c([nH]c12)CCCC3 | +
CCC(=O)Nc1nc2n(n1)C(c1c(F)cccc1Cl)C=C(c1ccccc1)N2 (centres undefined) | +
SMILES | FECH block
O=C(CC(c1ccccc1)c1ccc(F)cc1)NCc1ccno1 (centres undefined) | i
CCc1ccc(S(=O)(=O)Nc2cnc(N3CCN(c4cccc(C)c4)C(C)C3)c(C(=O)O)c2)cc1 (centres undefined) | i
Cc1ccc(OCC(=O)Nc2cc(N3CCCS3(=O)=O)ccc2C)cc1 | i
Cc1cccc(OCC(=O)Nc2cc(N3CCCS3(=O)=O)ccc2C)c1 | +
CCc1c(C)nc2ncnn2c1Sc1ccc(NC(=O)NCc2ccc(C)cc2)cc1 | +
COc1cccc(C(=O)N(Cc2nc3nc(C)cc(C)n3n2)c2ccc(Cl)cc2)c1 | i
COc1ccc(CNc2nc3nc(CNc4ccccc4C)cc(=O)n3[nH]2)cc1 | i
CCCc1cc(=O)n2[nH]c(CNc3cccc(C)c3C)nc2n1 | +
CCn1c(=O)n(CCOc2ccc(F)cc2)c(=O)c2cnc(-c3ccc(OC)cc3)nc21 | i
COc1ccc(S(=O)(=O)Nc2cnc(N3CC=C(c4ccccc4C)CC3)c(C(=O)O)c2)cc1 | i
CC(C)CC(=O)Nc1nc2n(n1)C(c1ccc(F)cc1)C=C(c1ccc(Cl)cc1)N2 (centres undefined) | i
Cc1ccc(N2C(=O)CCS2(=O)=O)cc1S(=O)(=O)Nc1ccccc1 | +
CCCc1nc2nc[nH]n2c(=O)c1NC(=O)Nc1ccc(Br)c(C)c1 | +
COc1ccccc1N(Cc1nc2nc(C)cc(C)n2n1)C(=O)c1cccc(C)c1 | i
Cc1cc(Sc2ccccc2NC(=O)COc2ccc(Cl)cc2)n2nc(-c3ccccc3)nc2n1 | i
CCc1ccc(-c2noc3c(=O)n(CCC(=O)Nc4ccc(S(N)(=O)=O)cc4)cnc23)cc1 | i
COc1ccc(S(=O)(=O)NCCn2c(-c3ccc(C)cc3)nc3cccnc32)cc1 | i
C=CCN(Cc1ccc(C)s1)C(=O)CCNS(C)(=O)=O | i
COc1ccccc1N1CCC(N2[C@H]3CCNC[C@@H]2CC3)CC1 | i
C=CCn1cc(CN[C@H](C)c2cccc(OC)c2)c(C)n1 | +
COc1ccc(OC)c(Nc2nc(NCc3ccccc3Cl)nc3c2cnn3-c2ccccc2)c1 | +
Cc1cccc(CN2CCCN(CC(=O)Nc3ccc(F)c(Cl)c3)S2(=O)=O)c1 | +
CCOc1ccc(Nc2nc(NCC3CCCO3)nc3c2cnn3-c2ccccc2)cc1 (centres undefined) | +
Cc1cccc(N2CCN(C(=O)Cn3c(=O)c4cnc(-c5ccccc5)nc4n(C)c3=O)CC2C)c1 (centres undefined) | i
COc1ccc(CNc2nc3nc(CNc4cccc(C)c4C)cc(=O)n3[nH]2)cc1 | i
SMILES | FECH block
Cc1cc(C)c(-c2ccc(C3(O)CCNCC3)cc2)c(C)c1 | i
Cc1ccc(N2C(=O)CCS2(=O)=O)cc1S(=O)(=O)N1CCN(c2ccccc2)CC1 | i
O=c1cc(CNc2nccc(CCC(F)(F)F)n2)nc[nH]1 | i
COc1cccc(OCc2cc(C(=O)N3CCOc4ccccc4C3)n[nH]2)c1 | i
CCc1cccc(NC(=O)CN2CCCN(Cc3ccc(OC)cc3)S2(=O)=O)c1 | i
COc1ccc(S(=O)(=O)NCc2nc3cccnc3n2Cc2ccccc2)cc1 | i
Cc1cc(NC(=O)c2c(F)cccc2F)n(-c2ncnc3c2cnn3-c2cccc(C)c2C)n1 | i
COC(=O)CN(c1nc2nc(C)c(Cl)c(C)n2n1)S(=O)(=O)c1ccccc1 | i
O=C(CN1c2ccc(Br)cc2-c2ccccc2S1(=O)=O)NC1CC1 | +
CCOc1ccc(CCNC(=O)c2cccn2-c2nnc(N3CCCCC3)s2)cc1 | i
Cc1ccc(S(=O)(=O)NCc2nc3cccnc3n2C2CC2)cc1 | i
CC(=O)Nc1cccc(-c2ncc(C(F)(F)F)cc2Cl)c1 | i
CC(C)CC1(CO)CCCN(C(=O)CCC(=O)NC2CCCC2)C1 (centres undefined) | i
Cc1ccc(-n2ncc3c(-n4nc(C)cc4NC(=O)CCc4ccccc4)ncnc32)c(C)c1 | i
CSc1nc(Nc2cccc(Br)c2)c(C#N)c(-c2ccc(C)cc2)n1 | i
Cn1cnc(-c2ccccc2)c1-c1cccc2cnccc12 | i
Cc1oc(-c2cccc(Cl)c2)nc1CN1CCC(N(C)C)CC1 | i
Cc1ccc(-c2cc(Nc3ccc(Oc4ccccc4)cc3)nc(C)n2)cc1 | i
O=C(CSCc1ccccc1Cl)N1CCN(c2cnccn2)CC1 | i
COc1ccc(CCNc2ncc(C)c(-c3cnn(C)c3)n2)cc1OC | i
COc1ccc(Nc2nc(NC3CCCC3)nc3c2cnn3-c2ccccc2)cc1 | i
O=C(Nc1cccc(F)c1)c1n[nH]c(CCc2ccccc2)n1 | i
CC(C)CCNC(=O)C1CCN(c2ccc(-c3ccccc3)nn2)CC1 | i
Cc1ccc(C2=CC(c3ccc(F)cc3)n3nc(NC(=O)c4ccco4)nc3N2)cc1 (centres undefined) | i
CCc1c(C)nc2ncnn2c1Sc1ccc(NC(=O)c2c(OC)cccc2OC)cc1 | i
Cc1ccc(C2=CC(c3c(F)cccc3Cl)n3nc(NC(=O)CCc4ccccc4)nc3N2)cc1 (centres undefined) | i

Assay outcomes (PubChem)
